# Experimental data: PubChem BioAssay (NCI)
# The panel holds about 83,000 compounds, 20% with a hit somewhere; the sample as a whole holds those more often.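 Compound tested at a single concentration for 48 hours in 96-well plates; a percent growth value below 10 was scored as active.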 Unmarked numbers belong to inactive results. The source made the active and inactive calls.
# Legend:
# Experiment in all cases: NCI-60 one-dose screen, 48 h (100 = growth as untreated, 0 = no growth, -100 = all killed)
# Settings in all cases: 10 µM unless noted
# DU-145 prostate = tested on: DU-145 prostate
# K-562 leukemia = tested on: K-562 leukemia
# MALME-3M melanoma = tested on: MALME-3M melanoma
# MDA-MB-231 breast = tested on: MDA-MB-231 breast
# RXF 393 renal = tested on: RXF 393 renal
# SF-268 CNS = tested on: SF-268 CNS
# SF-295 CNS = tested on: SF-295 CNS
# SF-539 CNS = tested on: SF-539 CNS
# UACC-257 melanoma = tested on: UACC-257 melanoma
# M14 melanoma = tested on: M14 melanoma
# HCT-15 colon = tested on: HCT-15 colon
# HT29 colon = tested on: HT29 colon
# SNB-75 CNS = tested on: SNB-75 CNS
# SNB-19 CNS = tested on: SNB-19 CNS
# U251 CNS = tested on: U251 CNS
# PC-3 prostate = tested on: PC-3 prostate
# SK-MEL-5 melanoma = tested on: SK-MEL-5 melanoma
# UACC-62 melanoma = tested on: UACC-62 melanoma
# LOX IMVI melanoma = tested on: LOX IMVI melanoma
# SK-MEL-28 melanoma = tested on: SK-MEL-28 melanoma
SMILES,growth (DU-145 prostate),growth (K-562 leukemia),growth (MALME-3M melanoma),growth (MDA-MB-231 breast),growth (RXF 393 renal),growth (SF-268 CNS),growth (SF-295 CNS),growth (SF-539 CNS),growth (UACC-257 melanoma),growth (M14 melanoma),growth (HCT-15 colon),growth (HT29 colon),growth (SNB-75 CNS),growth (SNB-19 CNS),growth (U251 CNS),growth (PC-3 prostate) [%],growth (SK-MEL-5 melanoma),growth (UACC-62 melanoma),growth (LOX IMVI melanoma),growth (SK-MEL-28 melanoma)
O=[N+]([O-])c1ccc([Se]C2CCCCC2Cl)c([N+](=O)[O-])c1 (stereo not given),82.1%,105%,69.8%,61.7%,67.7%,14.3%,-41.3% (active),-87.3% (active),59.2%,40.2%,88.3%,60.7%,-39.9% (active),56.2%,20.4%,58.9,68.6%,72.2%,-55.2% (active),72.6%
COC(=O)[C@@H](C)C[C@H](Cc1ccccc1)NC(=O)c1csc([C@@H](C[C@H](C(C)C)N(C)C(=O)[C@H](C)NC(=O)[C@H]2CCCCN2C)OC(C)=O)n1,4.34% (active),10% (active),44.2%,19.5%,8.78% (active),46.9%,17%,-2.07% (active),45.8%,5.98% (active),45.4%,9.42% (active),18.1%,27.7%,10.8%,19.6,19.3%,28.4%,39.8%,58.1%
COc1ccc(Nc2ccc([N+](=O)[O-])cc2[N+](=O)[O-])cc1CN(CCCl)CCCl,35.8%,24.4%,55.1%,44.1%,-1.08% (active),24.9%,37.6%,15.9%,62.9%,46.7%,27.7%,13.2%,33.7%,22.3%,29.6%,46.8,57.2%,12.1%,3.66% (active),73.6%
CC(C)(C)N1CC1C#N (stereo not given),105%,99%,103%,96.3%,107%,101%,91.4%,103%,105%,110%,99.6%,105%,98.3%,97.2%,100%,103,105%,104%,101%,110%
O=C1NC(=O)C(=Cc2cccn2CCCCCn2c3ccccc3c(=O)c3ccccc32)C(=O)N1,113%,89.1%,119%,116%,110%,102%,99.4%,102%,104%,102%,92.8%,103%,101%,101%,96.8%,91,98.6%,90.7%,95.3%,111%
CC(=O)Oc1ccccc1C(=O)NCCC[Se]C#N,-32.9% (active),30.2%,-24.5% (active),-38.5% (active),-7.78% (active),-22.3% (active),-15.7% (active),-72.1% (active),42.1%,-13.1% (active),-30.6% (active),91.1%,-35.1% (active),-70.3% (active),-62.1% (active),20.6,35.4%,71.3%,-49% (active),7.94% (active)
CN1CC(CNC(=O)OCc2ccccc2)CC2c3cccc4c3c(cn4C)CC21 (stereo not given),56.8%,3.66% (active),-16% (active),27.3%,8.6% (active),59%,25.8%,28.6%,-60.4% (active),-58% (active),8.29% (active),5.34% (active),20.6%,57.8%,13.6%,40,-97.8% (active),5.67% (active),-37.4% (active),-41.1% (active)
CCC(C)(C)[C@H](NC(=O)[C@H]1CCCCN1C)C(=O)N(C)[C@H](C[C@@H](OC(C)=O)c1nc(C(=O)N[C@@H](Cc2ccccc2)C[C@H](C)C(=O)O)cs1)C(C)C,0.164% (active),6.58% (active),27.4%,15.7%,38.4%,23.3%,-7.51% (active),-31% (active),55.5%,-19.3% (active),6.87% (active),-2.9% (active),6.25% (active),17.8%,12.1%,24.9,-18.1% (active),30.9%,16.1%,44.6%
COC(=O)[C@@H](C)C[C@H](Cc1ccccc1)NC(=O)c1csc([C@@H](C[C@H](C(C)C)N(C)C(=O)C2(NC(=O)[C@H]3CCCCN3C)CCC2)OC(C)=O)n1,2.83% (active),2.16% (active),67.1%,-13.6% (active),82.9%,17.6%,6.3% (active),-10.9% (active),60.2%,5.56% (active),17.1%,5.81% (active),28.5%,73.2%,6.93% (active),19.4,-43.7% (active),40%,12.7%,57%
COc1cc2c(c(OC)c1OC)-c1ccc([O-])c(=O)cc1[C@@H](NC(C)=O)CC2.COc1cc2c(c(OC)c1OC)-c1ccc([O-])c(=O)cc1[C@@H](NC(C)=O)CC2.[Cu+2],4.95% (active),2.76% (active),52.5%,35.5%,13.4%,27.1%,18.7%,-17.2% (active),45.1%,7.83% (active),15.8%,9.61% (active),50.1%,25.2%,22.3%,35.1,19.2%,23.5%,36.3%,48.5%
Cc1cc(C)c(CBr)c(C)c1,107%,107%,99.3%,106%,100%,105%,101%,93.5%,96.8%,109%,108%,100%,106%,110%,95.3%,94,97.7%,102%,101%,106%
C=CC[PH+](c1ccccc1)c1ccccc1.C=CC[PH+](c1ccccc1)c1ccccc1.[Cl][Pt][Cl],71.7%,0.456% (active),-26.4% (active),41.8%,-16.6% (active),95.5%,89.8%,68%,80%,51.9%,31.4%,41.1%,66.2%,70.5%,37.5%,54.4,85.8%,52.9%,-6.81% (active),28.4%
CCOC(=O)[C@@H](C)C[C@H](Cc1ccccc1)NC(=O)c1csc([C@@H](C[C@H](C(C)C)N(C)C(=O)CNC(=O)[C@H]2CCCCN2C)OC(C)=O)n1,9.26% (active),6.73% (active),76.1%,14.5%,-13.8% (active),46.6%,5.3% (active),-8.42% (active),58.7%,-20.9% (active),12.8%,4.5% (active),-13.4% (active),17.4%,18.7%,22.7,13.5%,29.8%,34.3%,57.1%
O=C1C(Cl)=C(N2CCOCC2)C(=O)c2ccccc21,114%,-36.7% (active),48.2%,84.2%,129%,87.6%,92.9%,117%,54.4%,105%,71.5%,116%,102%,116%,67%,71.9,92%,105%,76.7%,118%
CC(=O)ONc1ccc([N+](=O)[O-])c(C(F)(F)F)c1,108%,105%,111%,102%,115%,95.3%,97.8%,93.5%,110%,98.8%,108%,108%,82.9%,107%,104%,95.4,109%,96.8%,98.8%,110%
